Experimental data reported in the supplement of paper PMC10498489.
In all, about 2,300 compounds went through this assay and about 330 (14%) showed activity. These entries were drawn from the full list. Unmarked numbers belong to inactive results.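 Rule for the calls: active = median modified Z-score above 1.96; inactive = 1.96 or below.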

What follows are compounds tested on HepG2 Srxn1-GFP reporter cells (+30 nM CDDO-Me) (assay: Srxn1-GFP intensity median modified Z-score relative to plate median; higher = stronger NRF2 / oxidative stress reporter activation, active = hit call of the paper). Details: 10 µM; exposure time: 24h.
Procedure, shortened: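 In 96-well plates holding 20,000 HepG2 Srxn1-GFP BAC reporter cells per well, compound at 10 μM and an NRF2 activator at 30 nM were added together for 24 h, with DMSO at ≤0.1%, across three replicate plates. After fixation in formaldehyde and Hoechst staining, confocal images were analysed cell by cell for cytoplasmic GFP, and images containing under 100 cells were excluded. Values are replicate medians of the per-plate modified Z-score of GFP intensity, scaled by 1.4826 × median absolute deviation.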

Row | SMILES | Srxn1-GFP intensity median modified Z-score
1 | COc1ccc(-c2cc(=O)c3c(OC)c(OC)c(OC)c(OC)c3o2)cc1OC [euspeclibcmpd1435] | 1.9
2 | C#C[C@]1(O)CCC2C3CCc4cc(OC)ccc4C3CC[C@@]21C (stereo partly drawn) [euspeclibcmpd184] | 0.203
3 | C/C1=C/CC(C)(C)/C=C/C/C(C)=C/CC1 [euspeclibcmpd1338] | 0.112
4 | COc1ccc(-c2cc(=O)c3cc(OC)ccc3o2)cc1 [euspeclibcmpd2272] | -0.0301
5 | CC(=O)c1ccc(S(=O)(=O)CC(=O)NC2CCCC2)cc1 | 1.37
6 | Cc1cc(-n2c(=O)[nH]c(=O)n(C)c2=O)ccc1Oc1ccc(SC(F)(F)F)cc1 [euspeclibcmpd839] | 2.22 (active)
7 | Cc1cnn(CCC(=O)NC2CCCN(c3ccc(C)nn3)C2)c1 (stereo not drawn) | 1.37
8 | Oc1c(I)cc(Cl)c2cccnc12 | 1.31
9 | O=C(CCc1ccc(O)cc1)c1c(O)cc(O)cc1O[C@@H]1O[C@H](CO)[C@@H](O)[C@H](O)[C@H]1O [euspeclibcmpd1493] | -0.343
10 | COC(=O)C1=C(C)N=C(C)C(C(=O)OCCN2CCN(C(c3ccccc3)c3ccccc3)CC2)C1c1cccc([N+](=O)[O-])c1 (stereo not drawn) [euspeclibcmpd869] | 5.13 (active)
11 | O=c1c(-c2cc(O)c(O)c(O)c2)coc2cc(O)c(O)c(O)c12 [euspeclibcmpd1958] | -0.398
12 | O=S(=O)(O)c1cc(N=C=S)ccc1C=Cc1ccc(N=C=S)cc1S(=O)(=O)O [euspeclibcmpd1825] | -0.132
13 | Cc1ccc(-c2nc(CSc3nc(C)c(C)n3CC3CCCO3)co2)c(C)c1 (stereo not drawn) | 1.14
14 | O=C(O)C1[C@H]2C[C@H]3c4[nH]c5ccccc5c4CCN3C[C@@H]2CC[C@@H]1O (stereo partly drawn) [euspeclibcmpd1655] | -0.233
15 | CC(C)Cn1cnc2c(=N)[nH]c3ccccc3c21 [euspeclibcmpd542] | -0.55
16 | Oc1c(I)cc(Cl)c2cccnc12 [euspeclibcmpd705] | 2.87 (active)
17 | CC(=O)OCC(=O)C1CCC2C3CC=C4CC(=O)CC[C@]4(C)C3CC[C@]12C (stereo partly drawn) [euspeclibcmpd6] | -0.444
18 | CC(=O)OCC[N+](C)(C)C [euspeclibcmpd13] | -0.276
19 | CCN(CC)CCNC(=O)c1cc(Cl)c(N)cc1OC [euspeclibcmpd197] | 86.5 (active)
20 | CO[C@@H]1[C@@H](O[C@@H]2O[C@H](C)[C@@H](O[C@H]3C[C@@](C)(O)[C@H](O)[C@H](C)O3)[C@H](N(C)C)[C@H]2O)[C@@H](CC=O)C[C@@H](C)[C@@H](O[C@H]2CC[C@H](N(C)C)[C@@H](C)O2)/C=C/C=C/C[C@H](C)OC(=O)C[C@H]1O [euspeclibcmpd581] | 0.0936
21 | Cc1ccc(O)cc1 [euspeclibcmpd76] | -0.159
22 | CN1N=C(C(=O)NC2(C)CCS(=O)(=O)C2)CCC1=O (stereo not drawn) | 1.37

Row | SMILES | Srxn1-GFP intensity median modified Z-score
23 | COc1ccc2c(C)cc(=O)oc2c1 [euspeclibcmpd1528] | -0.287
24 | CC1(O)CCOC(=O)C1 (stereo not drawn) [euspeclibcmpd1666] | -0.384
25 | Cc1ccsc1C=CC1=NCCCN1C [euspeclibcmpd638] | 0.449
26 | C[N+](C)(C)C[C@H](O)CC(=O)O [euspeclibcmpd2087] | -0.18
27 | CC(C)=CCC/C(C)=C/CC/C(C)=C/CC/C(C)=C/CC/C(C)=C/CC/C(C)=C/CC/C(C)=C/CC/C(C)=C/CC/C(C)=C/CO [euspeclibcmpd1640] | -0.00439
28 | COc1ccc(CCN(C)CCCC(C#N)(c2ccc(OC)c(OC)c2)C(C)C)cc1OC (stereo not drawn) [euspeclibcmpd958] | 5.38 (active)
29 | CC1=C(/C=C/C(C)=C/C=C/C(C)=C/CO)C(C)(C)CCC1 [euspeclibcmpd419] | -0.0835
30 | O=C(O)C1O[C@@H](Oc2cc3oc(-c4ccccc4)cc(=O)c3c(O)c2O)[C@H](O)[C@@H](O)[C@@H]1O (stereo partly drawn) [euspeclibcmpd2123] | -0.648
31 | Cc1cc(/C=C/c2ccc3cc(N(C)C)ccc3[n+]2C)c(C)n1-c1ccccc1 [euspeclibcmpd260] | 28.6 (active)
32 | CCc1c(C)cn(C(=O)NCCc2ccc(S(=O)(=O)NC(=O)N[C@H]3CC[C@H](C)CC3)cc2)c1O [euspeclibcmpd697] | -0.793
33 | COc1cc(O)c(C(C)=O)c(OC)c1 [euspeclibcmpd1575] | -0.474
34 | Cc1ccc(C(=O)Oc2cccc3cccnc23)cc1 | 0.989
35 | N=c1[nH]cnc(=Nc2ccc(Cl)cc2)[nH]1 [euspeclibcmpd2344] | 0.164
36 | Cc1cc2nc3ccc(N(C)C)cc3[s+]c2cc1N [euspeclibcmpd1030] | 9 (active)
37 | O=C(O)CCCCC(=O)O [euspeclibcmpd2456] | 0.307
38 | C=C(C)[C@@H]1CC[C@]2(C)CC[C@]3(C)[C@@H](CCC4[C@@]5(C)CC[C@H](O)C(C)(C)C5CC[C@]43C)C12 (stereo partly drawn) [euspeclibcmpd1455] | -0.31
39 | CCc1ccc(CCOc2ccc(Cc3sc(=O)[nH]c3O)cc2)nc1 [euspeclibcmpd684] | -0.309
40 | N=C(N)NCC1COC2(CCCCC2)O1 (stereo not drawn) [euspeclibcmpd1929] | -0.0176
41 | COC(=O)c1c(C)c2c(c(C)c1O)OC(=O)c1c(C)c(Cl)c(O)c(Cl)c1O2 [euspeclibcmpd1600] | 12.9 (active)
42 | CN(C)CC/C=C1\c2ccccc2Sc2ccc(Cl)cc21 [euspeclibcmpd538] | -1.04
43 | Cc1cc(=N)c2ccccc2n1CCCCCCCCCCn1c(C)cc(=N)c2ccccc21 [euspeclibcmpd1012] | 10 (active)
